The list is not random: actives were taken first. Their share in the collection is about 11%.
HEK cytotox – HEK 293 cell cytotoxicity; Potency, µM (titrated, usually from 115 µM), hits mostly inhibitors; AID 1345083; HEK 293 viability, ATP luminescence (CellTiter-Glo), 48-72 h; actives 6.6% (n = 94,000); further: nearly all actives have a fitted effect of over 60% in size
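HEK 293 cells seeded at 250 cells/well were exposed to compound for 48 or 72 hr at 37 degree Celsius. Viability taken as ATP content by CellTiter-Glo luminescence.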
Luciferase inh – Photinus pyralis luciferase inhibition | purified P. pyralis luciferase, luminescence, biochemical | Potency, µM (highest dose often 115 µM), usual class: inhibitors | actives 2.5% (n = 76,000) | AID 1347043; further: nearly all actives have a fitted effect of over 65% in size
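Purified 10nM P. pyralis luciferase with 10uM D-luciferin and 10uM ATP in 50mM Tris acetate pH 7.5, 10mM Mg acetate, 0.01% Tween-20, 0.05% BSA. qHTS titration; luminescence read by CCD imager.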
hNpr1 antagonist – blocks ANP-stimulated signaling of human Npr1 receptor | P16066 | HEK293 hNpr1 GloSensor cGMP, ANP-stimulated luminescence | Potency, µM (titrated, usually from 46.3 µM), most hits filed as inhibitors | actives 1.6% (n = 76,000) | AID 1347048; calls by dose curve; further: nearly all actives have a fitted effect of over 60% in size
Target sequence (P16066 whole entry, looked up): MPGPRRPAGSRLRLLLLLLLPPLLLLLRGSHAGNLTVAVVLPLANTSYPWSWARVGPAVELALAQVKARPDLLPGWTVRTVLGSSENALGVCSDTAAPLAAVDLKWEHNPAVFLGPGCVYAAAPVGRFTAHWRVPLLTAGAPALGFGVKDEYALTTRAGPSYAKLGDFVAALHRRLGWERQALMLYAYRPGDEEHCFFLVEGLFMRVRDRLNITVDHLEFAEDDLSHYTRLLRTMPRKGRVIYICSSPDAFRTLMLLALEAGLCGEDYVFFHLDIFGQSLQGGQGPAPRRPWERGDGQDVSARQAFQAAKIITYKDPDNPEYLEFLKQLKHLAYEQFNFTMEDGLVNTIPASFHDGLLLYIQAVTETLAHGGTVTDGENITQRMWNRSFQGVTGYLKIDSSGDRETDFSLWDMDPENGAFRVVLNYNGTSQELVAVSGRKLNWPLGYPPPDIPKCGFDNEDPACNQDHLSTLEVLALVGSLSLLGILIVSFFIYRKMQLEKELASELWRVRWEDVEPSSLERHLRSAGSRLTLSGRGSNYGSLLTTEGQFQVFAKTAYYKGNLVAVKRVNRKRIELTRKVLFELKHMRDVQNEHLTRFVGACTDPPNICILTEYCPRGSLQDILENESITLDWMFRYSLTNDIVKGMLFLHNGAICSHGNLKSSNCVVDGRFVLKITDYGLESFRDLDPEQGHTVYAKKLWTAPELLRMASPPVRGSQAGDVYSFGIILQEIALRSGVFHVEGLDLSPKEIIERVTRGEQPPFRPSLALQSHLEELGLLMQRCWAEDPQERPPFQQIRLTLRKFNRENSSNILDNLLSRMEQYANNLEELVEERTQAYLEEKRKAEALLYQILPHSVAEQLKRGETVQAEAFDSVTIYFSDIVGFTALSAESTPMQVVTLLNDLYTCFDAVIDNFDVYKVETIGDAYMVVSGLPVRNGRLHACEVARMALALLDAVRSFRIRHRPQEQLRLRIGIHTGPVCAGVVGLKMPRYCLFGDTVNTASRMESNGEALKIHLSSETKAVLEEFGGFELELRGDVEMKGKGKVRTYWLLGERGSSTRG
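HEK293 cells stably expressing human Npr1 and cGMP GloSensor pGS-40F, loaded 2 h with 2% GloSensor reagent, given compound 30 min at room temperature. Luminescence read before and 20 min after 0.1 nM hNppA.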
3T3 cytotox – kills NIH 3T3 cells. NIH 3T3 viability, CellTiter-Glo ATP luminescence, 48-72 h. Potency, µM (titrated, usually from 96.7 µM), hits mostly inhibitors. actives 4.3% (n = 94,000). AID 1345082; further: nearly all actives have a fitted effect of over 55% in size
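Cytotoxicity is measured as loss of cellular ATP: NIH 3T3 cells (400/well) are exposed to compound for 48 or 72 hr at 37 °C, then CellTiter-Glo luminescence is imaged after 10 min at room temperature.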
Npr1 antag conf – hNpr1 antagonism, confirmation assay. Potency, µM (doses to about 57.6 µM), actives largely listed as inhibitors. shares compounds with hNpr1 antagonist. HEK293 hNpr1 cGMP GloSensor luminescence, ANP-stimulated. AID 1347044. actives 76% (n = 1,400); calls by dose curve; further: nearly all actives have a fitted effect of over 70% in size
Npr2 selectivity – selectivity test of Npr1 antagonists against human Npr2 | HEK293 hNpr2 GloSensor cGMP luminescence, CNP-stimulated | actives 67% (n = 1,400) | Potency, µM (highest dose often 57.6 µM), usual class: inhibitors | shares compounds with hNpr1 antagonist; calls by dose curve; further: nearly all actives have a fitted effect of over 70% in size
FLuc inh counter – FLuc enzyme inhibition, Npr1 counter-screen; shares compounds with hNpr1 antagonist; purified FLuc enzyme, luminescence, Km substrate; Potency, µM (series often up to 57.6 µM), hits mostly inhibitors; actives 0.7% (n = 1,400)
GloSensor ctrl – control cell line activity, Npr1 antagonist counter-screen; shares compounds with hNpr1 antagonist; HEK293 GloSensor cGMP, SNP-stimulated, luminescence; Potency, µM (titrated, usually from 57.6 µM), most hits filed as inhibitors; actives 69% (n = 1,400); calls by dose curve; further: nearly all actives have a fitted effect of over 70% in size
Hits are given with their value; – = inactive; ? = inconclusive; · = not tested or not shown; ! = a repeat was not active. Unless noted, the call rests on the fitted dose curve; in most records, active means well fitted curve in the direction sought with a large enough effect; inconclusive means small, poorly fitted or top-dose-only effect, or another doubt; inactive means no such curve, though single readings can be large; an effect the other way counts as inactive or inconclusive.

SMILES | HEK cytotox | Luciferase inh | hNpr1 antagonist | 3T3 cytotox | Npr1 antag conf | Npr2 selectivity | FLuc inh counter | GloSensor ctrl
NC1CCCCN(C(=O)CCn2cc(Cl)cn2)C1 (centres undefined) | – | – | – | – | · | · | · | ·
CCN1C(=O)C2CC3(CCN(C(=O)c4ccc(OC)cc4)CC3)CN2C1=O (centres undefined) | – | – | – | – | · | · | · | ·
CCOC(=O)C1CCN(C(=O)Cc2ccc(N(Cc3cccc(F)c3)C(=O)c3ccco3)cc2)CC1 | ? | – | ? | ? | · | · | · | ·
COc1ccc(C(=O)N2CCN(c3cc(-c4ccc(Cl)cc4)[nH]n3)CC2)cc1F | ? | – | 11µM | ? | 14µM | 19µM | – | 11µM
COc1ccc(NC(=O)N2CCCC(c3noc(COc4ccccc4)n3)C2)c(C)c1 (centres undefined) | ? | – | ? | – | 24.3µM | ? | – | 21.7µM
COc1ccccc1CC(=O)N1CCCc2ncc(C(=O)NCCOc3ccccc3)cc21 | ? | – | – | – | · | · | · | ·
CS(=O)(=O)N1CCc2ccc(C(=O)Nc3ccc(Oc4ccccc4)cc3)cc21 | ? | – | 1.58µM | – | 2.73µM | 3.43µM | – | 2.43µM
O=C(NCc1ccc(F)c(Cl)c1)c1cc2n(n1)CC(c1ccc(Cl)cc1)OC2 (centres undefined) | 35µM | – | ? | ? | ? | – | – | ?
CCCNC(=O)CC(c1ccc(F)cc1)c1c[nH]c2ccccc12 (centres undefined) | ? | – | – | ? | · | · | · | ·
Cc1ccc(CN2C(=O)[C@@H]3C[C@@H](O)CN3C3(CN(Cc4cccc(F)c4)C3)C2=O)o1 | – | – | – | – | · | · | · | ·
Cn1cc(-c2ccccc2Oc2ccccc2)c2nc(CO)cn2c1=O | – | – | – | ? | · | · | · | ·
CC(C)Cc1cn(CC2CCCN(C(=O)c3n[nH]c4c3CCCC4)C2)nn1 (centres undefined) | ? | – | 14µM | ? | 19µM | 17µM | ? | 15µM
CCCc1ccc(S(=O)(=O)NC2CCN(c3ccc(=O)n(CC4CC4)n3)CC2)cc1 | ? | – | 10µM | ? | 12µM | 15µM | – | 14µM
CC(C)CNC(=O)C1CCCN1Cc1ccc(-c2cncnc2)cc1 (centres undefined) | – | · | · | – | · | · | · | ·
Cn1nccc1C(=O)N1CCC2(CC1)OCCN(Cc1ccccc1F)C2=O | ? | – | 32µM | – | 35µM | 31µM | – | 31µM
CSc1ccc(-c2cccc(CN3CCC(NC(=O)C4CCCC4)CC3)c2)cc1 | – | · | · | – | · | · | · | ·
COc1ccc(-c2cc(N3CCC(NC(=O)Cc4ccc(Cl)cc4)CC3)n[nH]2)cc1 | ? | – | – | ? | · | · | · | ·
O=S(=O)(O)c1ccc(-c2ncc[nH]2)cc1 | – | · | · | – | · | · | · | ·
O=C(CCC1CCCN(S(=O)(=O)c2ccccc2)C1)N1CCN(c2ccccn2)CC1 (centres undefined) | 44.7µM | – | ? | ? | ? | ? | – | ?
O=C(Nc1ccccc1)N1CCCC(C(=O)N2CCC(N3Cc4cccn4C3=O)CC2)C1 (centres undefined) | – | · | · | – | · | · | · | ·
O=C1N(Cc2ccccc2)c2ccccc2C12CCN([S+](=O)([O-])c1ccccc1)C2 (centres undefined) | – | – | – | ? | · | · | · | ·
COC1CN(c2cccc(F)c2)C12CCN(C(=O)C1CCC1)CC2 (centres undefined) | ? | – | – | – | · | · | · | ·
COc1ccc(-c2ccccc2C(=O)N2CCC(NC(=O)c3cccnc3)CC2)nn1 | – | · | · | – | · | · | · | ·
Cc1cc(NC(=O)Cc2c[nH]c3ncc(-c4ccccc4C)cc23)n(C)n1 | ? | – | 16µM | ? | 31µM | 28µM | – | 28µM
O=C(C1CCCC1)N1CC2(CCN(C3COC3)CC2)Cc2ccccc21 | – | · | · | ? | · | · | · | ·
SMILES | HEK cytotox | Luciferase inh | hNpr1 antagonist | 3T3 cytotox | Npr1 antag conf | Npr2 selectivity | FLuc inh counter | GloSensor ctrl
NC(=O)Cc1c[nH]c2ncc(-c3ccc(Oc4ccccc4)cc3)cc12 | 35µM | – | 7.9µM | 22µM | 7.9µM | 11µM | – | 7.9µM
CC(=O)N1CCN(C(=O)c2ccc3nnc(C(C)(C)C)n3c2)CC1 | – | · | · | – | · | · | · | ·
COc1ccccc1CC(=O)N1CCN(C(=O)c2nnn3c2COC(c2ccc(Cl)cc2)C3)CC1 (centres undefined) | ? | – | 10µM | ? | 12.2µM | 15.3µM | – | 10.9µM
CN1c2cc(C(=O)NC3CCCCC3)ccc2C(=O)N2CCCC21 (centres undefined) | – | – | – | ? | · | · | · | ·
Cc1ccc2nc(C3CCN(Cc4ccc(C#N)cc4)CC3)[nH]c(=O)c2c1 | ? | – | ? | ? | 17.2µM | ? | – | 17.2µM
CN1C(=O)c2cccn2CC1CNC(=O)c1cc2ccccc2[nH]1 (centres undefined) | – | – | – | – | · | · | · | ·
CCOC(=O)C1CCN(C(=O)c2cc(-c3ccc(F)cc3)nc3c2cnn3C)CC1 | ? | · | · | – | · | · | · | ·
O=S(=O)(Cc1ccccc1)Nc1cnc2c(c1)CCC2 | – | · | · | – | · | · | · | ·
CCCC(=O)N1Cc2ccccc2CC2(CCN(C)CC2)C1 | – | · | · | – | · | · | · | ·
COc1cccc(CNC(=O)Cn2c(-c3ccccc3)nc(C)cc2=O)c1 | ? | – | – | – | · | · | · | ·
O=C(c1ccncc1)N1CC2CCC(C1)N2Cc1ccc(-c2cccs2)cc1 | ? | · | · | ? | 4.3µM | 5.4µM | – | 4.3µM
COc1ccccc1OCc1nc2c(n1Cc1ccccc1)C(=O)N(CC1CC1)CCN2 | ? | – | – | ? | · | · | · | ·
COc1ccc(CN2CC3(CCN(C(=O)Nc4cccc(C(F)(F)F)c4)CC3)C2=O)cc1 | ? | – | 16µM | ? | ? | ? | – | ?
Cc1nn(C)c(C)c1CCN(C)C(=O)CCC1CCN(C(=O)c2ccccc2Cl)CC1 | – | · | · | – | · | · | · | ·
Cc1nn(C)c2nc(N3CCC(C#N)(c4ccccc4)CC3)sc12 | 28µM | – | 16µM | ? | 22µM | 24µM | – | 22µM
COCCNC(=O)Cc1c[nH]c2ncc(-c3ccccc3)cc12 | – | – | – | ? | · | · | · | ·
COc1ccccc1-c1ccc(CN2CCCC(c3nc4ccc(C)cc4c(=O)[nH]3)C2)cc1 (centres undefined) | 17.8µM | – | ? | 28.2µM! | ? | ? | – | ?
COc1ccc(NC(=O)c2cccc3c2CCN3C(=O)c2ccc(F)cc2)c(OC)c1 | 31.6µM | – | 17.8µM | ? | 24.3µM | 24.3µM | – | 21.7µM
CC(C)c1ccc(NC(=O)C2CCN(c3cc(C(F)(F)F)ncn3)CC2)cc1 | ? | – | 7.08µM | ? | 7.69µM | 8.62µM | – | 4.85µM
COc1ccccc1CN1CCNc2cnc(Oc3ccccc3)cc2C1 | ? | – | – | ? | · | · | · | ·
COCc1ccc2c(c1)c(OC(C)(C)C(=O)NC(C)C)nn2Cc1cccc(OC)c1 | ? | – | – | ? | · | · | · | ·
O=C(NC1CCN(CCn2nc3n(c2=O)CCCC3)C1)c1ccc(Cl)nc1 (centres undefined) | – | · | · | – | · | · | · | ·
